The structures appear in SMILES notation. Screen size: about 370,000 compounds; about 2,400 (0.65%) were called active. The full list was thinned out, with actives kept by preference. A number with no mark means an inactive call.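 How the source made its calls: active means inhibition above the screen-wide mean plus 3 SD (cut at about 13% in these data); inactive means the rest.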

In the assay the test system is HIV-1 integrase (with human LEDGF/p75). The experiment in a line: blockers of LEDGF/p75-dependent integrase strand transfer – biochemical, TR-FRET, high throughput, primary screen (AID 743269).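 Further: signal is the Cy5 over europium emission ratio at 671 and 618 nm; 0% = plate median of compound wells.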 Conditions: TR-FRET IN-LEDGF/p75 DNA integration, Eu/Cy5; at 3.7 µM; hits give high values.
For the compound `Cc1nc(SCC(=O)c2ccccc2)c([N+](=O)[O-])[nH]1`, the inhibition is -5.1%.

As for `Cc1ccsc1/C=N/NC(=O)Cc1cc(=O)[nH][nH]1`, the inhibition is -1.18%.

As for `CC(CN1CCOCC1)OC(=O)c1ccc(C(C)(C)C)cc1` (stereo not given), the inhibition was 2.54%.

With `CN(C)c1ccc(C(CC(=O)O)C(=O)O)cc1` (stereo not given), the inhibition is 18.1% (active).

In the case of `CCOC(=O)C1=C(C)c2ccccc2OC1C(=O)OCC` (stereo not given), the inhibition was 0.5%.

Turning to `COc1ccc(C2C(C#N)=C(N)Oc3n[nH]c(C)c32)cc1CN1CCN(c2ccc(F)cc2)CC1` (stereo not given), the inhibition was 6.04%.

`Cc1nc2c(C(=O)NCc3cccs3)cnn2c(C)c1Cc1ccc(F)cc1`: the inhibition is -1.76%.

Take `CC(O)c1nc2ccccc2n1Cc1ccc([N+](=O)[O-])cc1` (stereo not given): the inhibition is 0.5%.

`Cc1ccc(/C=C/C(=O)Nc2ccc([N+](=O)[O-])c(NC(=O)/C=C/c3ccc(C)o3)c2)o1`: the inhibition was 24.3% (active).

On to `CC(c1ccc(N)cc1)c1cn(C)c2ccccc12` (stereo not given), for which the inhibition was -3.68%.

In the case of `CC(CCN1CCC(C(O)(c2ccccc2)c2ccccc2)CC1)Oc1ccc([N+](=O)[O-])cc1Cl` (stereo not given), the inhibition was 5.97%.

For the compound `O=C(OCC#CCSc1nnc(-c2ccco2)o1)c1ccc(F)cc1`, the inhibition is -2.28%.

For `CCC(C)[C@@H](C(=O)OC)N(CCc1cn(Cc2ccccc2)nn1)S(=O)(=O)c1ccccc1Br` (stereo not given in full), the inhibition was 1.03%.

Take `COC(=O)c1cc(S(=O)(=O)N2CCN(C(=O)C3CCCO3)CC2)cn1C` (stereo not given): the inhibition is 8.59%.

Consider `CCOC(=O)N1CCN(C(=O)C[C@@H]2C(=O)N(CCc3ccc(Cl)cc3)C3=CCCC[C@]32C(=O)OCC)CC1`, for which the inhibition is -0.28%.

For the compound `O=C(OC1CC2CC1[C@H]1CCCCN1C2=O)N1CCOCC1` (stereo not given in full), the inhibition was -2.09%.

With `Cc1cccc(C(=O)Nc2c(-c3ccc(F)cc3)nc3ncccn23)c1`, the inhibition is 1.19%.

Regarding `Cc1ccccc1NC(=O)COC(=O)c1ccc(Sc2ncn[nH]2)c([N+](=O)[O-])c1`, the inhibition was -3.54%.

Regarding `Cc1ccc(C2=CCN(C)C(=O)N2c2ccc(Cl)cc2)cc1`, the inhibition is 0.69%.

`CC(=NCc1ccc2c(c1)OCO2)C1=C(O)c2ccccc2C1=O`: the inhibition was 14.5% (active).

For `CCCNC(=O)Nc1ccc2c(c1)C(=O)N(C)[C@H]1CC[C@H](CC(=O)NCC3CCCCC3)O[C@@H]1CO2`, the inhibition was -2.65%.

For `CC(=O)Nc1ccc(C(=O)Nc2nc(-c3cc(C)n(Cc4ccccc4)c3C)cs2)cc1`, the inhibition was 17.7% (active).

With `CC(=O)c1ccccc1NC(=O)COC(=O)C1COc2ccccc2O1` (stereo not given), the inhibition is -3.4%.

Regarding `COc1ccc2c(C)cc(SCC(=O)NCC3CCCO3)nc2c1` (stereo not given), the inhibition is 5.4%.

Turning to `COc1ccc([C@H]2OC(=O)C[C@H]2C(=O)N2CCN(c3ccccc3F)CC2)cc1OC`, the inhibition is 1.9%.

For `CN(C)c1ccc(NC(=O)NC2CCCCN(Cc3ccc(Cl)cc3)C2=O)cc1` (stereo not given), the inhibition is 6.63%.

`Cc1nc2ccccc2n1C(=O)N1CCOCC1`: the inhibition was -1.41%.

Regarding `O=C(c1c[nH]c2ccccc12)N1CCC(Oc2cccnc2)CC1`, the inhibition is 8.82%.

As to `O=C1OC(NC(=O)c2ccccc2)C(N2CCOCC2)=C1Cl` (stereo not given), the inhibition was 1.92%.

For `Cc1ccc(-n2c(COc3ccccc3)nnc2SCC(=O)Nc2ccc3c(c2)OCCO3)cc1`, the inhibition was -2.45%.

For the compound `CCOC(=O)[C@@]12CN(C(=O)OC(C)(C)C)CC=C1N(Cc1ccc(OC)cc1)C(=O)[C@H]2CC(=O)NCc1ccc(OC)c(OC)c1`, the inhibition was -2.96%.

Take `COc1cc(-c2nnc(NC(=O)C3=COCCO3)o2)cc(OC)c1OC`: the inhibition was 5.65%.

For `C=CCOC/C=C/C#CCN(CC=C)Cc1ccc(OC)cc1OC`, the inhibition is 5.5%.

With `COC(=O)C1CN(CCc2ccccc2)CCS(=O)(=O)N1Cc1cccc(Cl)c1` (stereo not given), the inhibition was 0.85%.

Turning to `CC(=O)OCC1(O)CC23CCC4c5ccoc5CCC4(C)C2CCC1C3` (stereo not given), the inhibition is 36.9% (active).

Take `O=C(COC(=O)CCC(=O)c1cccs1)NCc1ccco1`: the inhibition is 38.8% (active).

Regarding `O=C(CCN1C(=O)c2ccccc2C1=O)NCCCn1ccnc1`, the inhibition was 1.21%.

Turning to `Nc1ccc2nc3c(=O)[nH]c(=S)[nH]c3nc2c1`, the inhibition was 39.9% (active).

As for `O=C(Nc1cc(F)cc(F)c1)OC1CCC12CCC(c1ccccc1)CC2` (stereo not given), the inhibition was -2.65%.

On to `COc1ccc(C2Nc3ccccc3C(=O)N2Cc2cccs2)cc1COc1c(C)cccc1C` (stereo not given), for which the inhibition was -0.72%.

Consider `CN(C(=O)COC(=O)c1cc(-c2ccco2)nc2ccccc12)C1CCS(=O)(=O)C1` (stereo not given), for which the inhibition is 30.7% (active).

Consider `Cc1ccccc1NC(=O)Cn1nnc(-c2ccccc2F)n1`, for which the inhibition is 3.47%.

With `Cc1ccc(C(=O)NC(=S)Nc2ccc3[nH]c(=O)[nH]c3c2)cc1C`, the inhibition was 16.7% (active).

`COc1cccc(CSc2nnc(-c3cccnc3)n2Cc2ccccc2)c1`: the inhibition is -2.05%.

Take `O=C(Nc1ccccc1)N1CCN(Cc2nc3ccccc3c(=O)[nH]2)CC1`: the inhibition was -2.46%.

With `COC(=O)[C@]12C[C@H](CC(=O)NCc3ccccc3)C(=O)N(Cc3ccccc3)C1=C[C@H](COCc1ccccc1)O[C@@H]2C`, the inhibition was -1.62%.

With `CCOC(=O)c1ccc(NC(=O)c2c(N)n(C)c(=O)[nH]c2=O)cc1`, the inhibition was -0.3%.

As for `CCCNC(=O)CSc1nc(Cc2ccccc2)nc2ccccc12`, the inhibition was -2.65%.

With `Cc1cc2nc3c(=O)[nH]c(=O)nc-3n(C[C@H](O)[C@H](O)[C@H](O)CO)c2cc1C`, the inhibition was -0.23%.

As to `CCc1c(-c2ccccc2)nc(N)c(C#N)c1-c1cccs1`, the inhibition was 0.5%.

In the case of `CCCC(C(=O)OCCN(CC)CC)(c1ccccc1)c1ccccc1`, the inhibition is -3.9%.

Turning to `Cc1ccc(C)c(-c2nnc(NC(=O)CS(=O)(=O)c3ccccc3)o2)c1`, the inhibition is -2.12%.

In the case of `CC1(C(=O)NS(=O)(=O)c2ccc(C#N)cc2)CCN1C(=O)c1ccc(C2CCCCC2)cc1` (stereo not given), the inhibition was -1.93%.

As for `Cc1cc(=O)n2[nH]c(-c3sccc3-n3c(C)ccc3C)cc2n1`, the inhibition was 55.6% (active).

For `Cc1csc(=O)n1CCC(=O)OCC(=O)Nc1ccc(N2CCOCC2)cc1`, the inhibition was 1.07%.
